Bioassay records: PubChem BioAssay, National Center for Advancing Translational Sciences (NCATS)
TRHR ag: TRH receptor (human) agonism. 0.18% of 360,000 active. activation, % at 2 µM. AID 493084. TRHR cells, calcium flux fluo-8, FDSS agonist mode; also: 0% is about no effect
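TRHR-expressing cells, plated overnight in medium with 10% serum, were loaded with fluo-8 calcium dye at room temperature. After a 10 s baseline, library compound was pin-added and calcium release was recorded kinetically (ex 480/em 530) as agonist response.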
TRHR enhancer: allosteric enhancers of human TRH receptor. P34981. TRHR cells, fluo-8 calcium fluorescence, EC20 TRH enhancement. enhancement, % at 2 µM. 0.66% of 360,000 active. AID 493056; in the data active = enhancement above about 30%; also: 0% is about no effect
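Enhancer read-out: after compound pinning and an initial kinetic agonist-mode read, an EC20 of TRH (10 nM final) was injected and fluo-8 calcium signal (Ex 480/Em 530) followed at 1 s/cycle for 100 cycles in TRHR-expressing cells.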
D1 ag: activates the human D1 dopamine receptor; P21728; HEK293 T-REx D1 cells, calcium flux, agonist mode; activation, % at 2 µM; 1% of 360,000 active; AID 504660; also: 0% is about no effect
Target sequence (P21728 whole entry, looked up): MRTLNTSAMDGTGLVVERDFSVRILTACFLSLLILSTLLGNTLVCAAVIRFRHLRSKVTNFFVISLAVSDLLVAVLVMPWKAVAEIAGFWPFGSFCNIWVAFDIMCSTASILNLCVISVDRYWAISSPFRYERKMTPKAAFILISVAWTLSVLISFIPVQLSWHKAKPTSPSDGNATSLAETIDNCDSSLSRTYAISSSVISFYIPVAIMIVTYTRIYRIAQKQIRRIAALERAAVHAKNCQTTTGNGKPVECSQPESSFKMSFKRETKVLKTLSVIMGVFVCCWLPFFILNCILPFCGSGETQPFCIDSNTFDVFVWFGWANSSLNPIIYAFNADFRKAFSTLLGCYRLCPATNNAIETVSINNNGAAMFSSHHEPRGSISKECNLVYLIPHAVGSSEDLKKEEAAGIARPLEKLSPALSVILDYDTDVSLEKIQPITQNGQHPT
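Inducible HEK293 T-REx D1 cells, force-coupled to calcium signalling, were plated at 4000 cells/well with tetracycline and held overnight at 30 C. After no-wash calcium dye loading, compound-evoked calcium rise over 180 s flagged agonists.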
D1 PAM: human D1 dopamine receptor positive modulation; P21728; HEK293 TREx D1 cells, calcium flux, dopamine EC20 potentiation; potentiation, % at 10 µM; 0.036% of 360,000 active; AID 504651; in the data active = potentiation above about 30%; also: 0% is about no effect
D1 antag: blocks dopamine activation of the human D1 receptor; P21728; HEK293 TREx D1 cells, calcium flux, dopamine EC80; stronger effect = lower value; activity change, negative = inhibition, % at 10 µM; 3.2% of 360,000 active; in the data active = activity change below about -30%; also: % is scaled to controls: 0 for no effect and ±100 for the full control effect
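Calcium flux readout: force-coupled, inducible Hek293 Trex D1 line, cells induced overnight at 30 C with tetracycline, dye-loaded 30–90 min at RT. Antagonism scored against EC80 dopamine challenge given 180 s after compound.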
* marks the source's active call; other numbers are inactive results; . = no result given; ! = not confirmed by another sample. An excerpt weighted towards active compounds, which were near 4.6% of everything screened. Rule as the data show it, unless noted: active = activation above about 30%; inactive = the rest.

SMILES	TRHR ag	TRHR enhancer	D1 ag	D1 PAM	D1 antag
CCOc1ccccc1Nc1nnc(Cc2ccccc2Cl)c(=O)[nH]1	-2	5	10	-10	-32*
N=c1c2c(-c3ccccc3)c(-c3ccccc3)n(Cc3ccccc3)c2ncn1CCO	0	4	218*	46*	56
COc1cc(NC(=O)C(CC(C)C)NS(=O)(=O)c2ccc3c(c2)CCCC(=O)N3)cc(OC)c1 (configuration not stated)	1	6	2	4	-10
Cc1ccccc1OCC(=O)OCC(=O)c1ccc(OCc2ccccc2)cc1	0	-5	55*	-4	16
Cc1ccc(NC(=O)COc2ccccc2CNC(C)(C)CC(C)(C)C)cc1	2	6	62*	-5	-6
CNC(=S)N1CCC(Cc2ccccc2)CC1	0	1	0	1	1
Cc1ccc(C)c(NC2=C(Cl)C(=O)OC2OC(=O)c2ccco2)c1 (configuration not stated)	1	0	19	-5	-14
Cc1nc(SCC(=O)Nc2ccccc2Cl)cc(-c2ccccc2)n1	0	-6	4	1	-10
Cc1ccc(-c2[nH]ncc2CNCCc2cnn(-c3ccccc3)c2)cc1C	1	-4	34*	-13	-27
CCCCCCCCCC(=O)N1c2ccccc2NC(=O)C1CC(=O)Nc1ccc(C(=O)O)cc1 (configuration not stated)	0	-5	39*	-5	14
COc1ccccc1-c1nnc(SCC(=O)NC2CCCCC2)n1C	0	-1	2	-13	-9
CCC(CC)NC(=O)Nc1ccc(F)c(Cl)c1	-1	2	30	-6	-46*
COc1ccc([C@H]2CC(=O)C=C(c3cccc4c3sc3ccccc34)C2)cc1OC	1	2	6	-4	-36*
CCOc1ccc(-c2cnc(NCc3cccc(Cl)c3)n2C)cc1	0	-1	0	-3	18
COc1cc(C(=O)NNC(=S)NC(=O)c2ccc(Cl)cc2)cc(OC)c1OC	10	12	60*	-1	-5
CC(=O)N1CCCc2cc(S(=O)(=O)N3CCCC(C(=O)NCc4ccccc4)C3)ccc21 (configuration not stated)	0	-4	8	-2	-30*!
CC(NC(=O)CNC(=O)c1ccco1)c1ccccc1 (configuration not stated)	2	5	1	-1	0
Cn1c(-c2ccccc2)c(/C=N/NC(=O)c2ccc(O)cc2)c2ccccc21	0	2	4	1	7
CC(C)(C)c1ccc(C(=O)COC(=O)CN2C(=O)NC3(CCCC3)C2=O)cc1	-3	16	7	-3	-31*
CCN1CCN(Cc2ccc(OCc3ccccc3)c(OC)c2)CC1	2	19	1	-3	7
CC(=O)N(C1=C(O)c2ccccc2C(=O)C1=O)C1CCCCC1	0	-9	0	-1	-38*
COc1ccc(CC(=O)NCc2nnc(SCC(=O)c3ccc(OC)cc3)n2C)cc1	-1	1	0	3	0
CCOC(=O)c1cn(Cc2ccc(C)cc2)nn1	0	3	5	3	-5
COc1ccc(-n2c(=O)c3c(c4cc(OC)ccc4n3C)n(CCC(C)C)c2=O)cc1	-1	-4	0	3	-5
COc1ccc(NC(=O)Cn2c(SCc3c(F)cccc3Cl)nc3ccncc32)cc1OC	-1	-1	1	-4	6
SMILES	TRHR ag	TRHR enhancer	D1 ag	D1 PAM	D1 antag
COc1cn(CC(=O)Nc2ccc(F)cc2)c(CN2CCCCC2)cc1=O	0	15	1	-2	7
CCCc1oc2ccc(NS(=O)(=O)c3ccc(OC)cc3)cc2c1C(=O)OCC	1	19	15	1	-3
CCOc1ccc(-c2nc(CN(Cc3ccccc3)C[C@@H]3CCC(=O)N3)c(C)o2)cc1	0	4	0	1	-2
CC(C(=O)NC(C)(C)C)N1C(=O)c2cccc3cccc(c23)C1=O (configuration not stated)	-1	-22	1	-4	-71*
Cc1ccc(NC(=O)CSc2ccc(-c3ccc4c(c3)OCO4)nn2)cc1F	1	0	-1	-4	-2
COC(=O)c1cnc(Oc2ccc(NC(=O)NC(=O)c3c(OC)cccc3OC)cc2)cc1C(F)(F)F	2	3	2	-11	-54*
COc1ccc(S(=O)(=O)n2cccc2)cc1OC	-1	4	2	-6	-35*
COc1cc(C(=O)NCCCN2CCCC2=O)ccc1OCc1ccc(Cl)cc1Cl	0	-2	38*	-10	-16
COc1cc(C2CC(=O)c3cnc(NC(=O)COc4ccccc4)nc3C2)cc(OC)c1OC (configuration not stated)	-1	-2	2	-3	-30*
COc1ccc(CNc2nc(-c3ccco3)nn2C(=O)CC(C)C)cc1	-1	5	14	0	31
CS(=O)(=O)Nc1ccc(C(=O)NCCSC2CCCCC2)cc1	0	3	0	-1	1
CCOc1cc(CNCCc2ccccc2)ccc1OCC(=O)NC(C)(C)C	-1	-3	122*	-3	-4
NC(=O)c1oc2ccccc2c1NC(=O)c1ccc([N+](=O)[O-])o1	0	-2	3	.	15
COc1ccc(C(=O)NCC(C)(C)SCc2c(C)cc(C)cc2C)cc1	-2	-3	56*	7	-61*
COc1ccc(NS(=O)(=O)c2ccc(N3CCCC3)c(N)c2)cc1	-1	8	38*	-6	-6
CN1CCc2c(sc3c2c(=O)n(-c2ccc(Cl)cc2)c2nncn32)C1	1	-1	0	-7	-60*
Cc1nn(S(=O)(=O)c2ccccc2)c(C)c1Sc1ccc([N+](=O)[O-])cc1	0	-8	2	-9	-33*
CCc1c(C)sc(NC(=O)c2cc(C3CC3)on2)c1C#N	1	5	0	-3	-37*
O=C(CCCN1C(=O)c2ccccc2C1=O)N1CCN(c2ccccn2)CC1	2	-11	0	-2	-16
CC(C)CN1CCC(Oc2cccc(C(=O)NCCc3ccccc3)c2)CC1	1	-1	6	-3	-38*
Oc1ccccc1C1C=C(c2ccc3c(c2)OCO3)NC(c2cccc(F)c2)N1 (configuration not stated)	0	11	9	2	1
CC(C)(C)c1ccc(C(=O)Nc2ccc(F)cc2)s1	1	0	11	-10	-24
O=C(Nc1ccncc1)c1cn(-c2ccccc2)nc1-c1cccs1	0	16	17	-24	-49*
COc1ccc(C(=O)C2CCCN(Cc3ccc(NC(C)=O)cc3)C2)cc1OC (configuration not stated)	0	-3	-2	-6	-33*
Cc1ccc(CNC(=O)C2CCN(C(=O)c3cccc(Cl)c3)CC2)cc1	-1	-2	7	16	-57*
Cc1cc2nc(-c3ccc(NC(=O)C(C)C)cc3)oc2cc1C	0	-2	1	-2	-33*
